# Hits are enriched below; roughly 5% of the tested compounds scored in any of these assays.
# VACV Venus inh: qHTS for Stage-Specific Inhibitors of Vaccinia Orthopoxvirus: Venus Reporter Primary qHTS. actives 0.46% (n = 330,000). AID 720580, 2013. Potency, µM (series often up to 36.5 µM), for the others: top-dose activity change, negative = inhibition, usual class: inhibitors. Vaccinia virus Venus reporter expression, fluorescence; calls by dose curve; tested in A549 cells; note: potency is the fitted concentration of half-maximal effect; nearly all actives have a fitted effect of over 30% in size
# HCMV inh: qHTS Assay for inhibitors of the human cytomegalovirus (HCMV) | HFF cells, HCMV-luciferase reporter, 72 h; active compounds read low | AID 1259415, 2018 | activity change, negative = inhibition, % at 57.5 µM | actives 4.5% (n = 410,000); in the data active = activity change below about -60%; inconclusive = no clear call, values can overlap the other calls; inactive = above about -39%
#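 Compounds were evaluated in HFFs infected with an HCMV luciferase reporter virus (MOI 1 PFU/cell). Luciferase in lysates collected 72 h post infection served as the replication measure.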
# Tb PYK inh: qHTS of Trypanosoma Brucei Inhibitors; pyruvate kinase (Trypanosoma brucei), Q57TT1; TbPYK enzyme, Kinase-Glo Plus ATP luminescence, 45 min; Potency, µM (top dose mostly 76.8 µM), for the others: at the highest dose activity, negative = inhibition, most hits filed as inhibitors; actives 0.12% (n = 410,000); AID 624173, 2012; note: potency is the fitted concentration of half-maximal effect; nearly all actives have a fitted effect of over 50% in size
#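 Luminescent Kinase-Glo Plus end-point after 45 min room-temperature reaction of T. brucei pyruvate kinase started with 130 uM ADP (final). Buffer TEA 50 mM pH 7.2 with KCl, MgCl2, BSA, Tween-20; titration-based qHTS with fitted concentration-effect curves.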
# VACV mCherry inh: qHTS for Stage-Specific Inhibitors of Vaccinia Orthopoxvirus: mCherry Reporter Primary qHTS; Vaccinia virus mCherry reporter infection, fluorescence; Potency, µM (titrated, usually from 36.5 µM), without a hit: at the highest dose activity change, negative = inhibition, actives largely listed as inhibitors; actives 0.63% (n = 310,000); AID 720579, 2013; calls by dose curve; tested in A549 cells; note: potency is the fitted concentration of half-maximal effect; nearly all actives have a fitted effect of over 35% in size
# LmPK inh: qHTS Assay for Inhibitors of Leishmania Mexicana Pyruvate Kinase (LmPK). AID 1721, 2009. actives 0.37% (n = 290,000). Q27686. Potency, µM (highest dose often 57.5 µM), without a hit: at the highest dose activity change, negative = inhibition, actives largely listed as inhibitors. purified LmPK, Kinase-Glo ATP luminescence, 1 h; note: potency is the fitted concentration of half-maximal effect
# Target sequence (Q27686 whole entry, looked up): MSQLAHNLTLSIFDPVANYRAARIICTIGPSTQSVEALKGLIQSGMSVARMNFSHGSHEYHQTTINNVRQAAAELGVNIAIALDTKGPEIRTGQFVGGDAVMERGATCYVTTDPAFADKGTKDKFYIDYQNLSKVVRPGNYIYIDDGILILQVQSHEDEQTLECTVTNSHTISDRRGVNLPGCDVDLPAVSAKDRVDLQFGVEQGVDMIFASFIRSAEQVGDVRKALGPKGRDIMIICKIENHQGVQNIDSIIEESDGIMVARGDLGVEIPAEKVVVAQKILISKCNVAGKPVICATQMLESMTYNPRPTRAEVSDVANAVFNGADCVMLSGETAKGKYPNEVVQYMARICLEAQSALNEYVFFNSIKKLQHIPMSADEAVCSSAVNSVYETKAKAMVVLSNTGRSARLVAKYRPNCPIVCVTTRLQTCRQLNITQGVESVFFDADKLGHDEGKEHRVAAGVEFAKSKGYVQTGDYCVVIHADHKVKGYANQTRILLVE
#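 Purified LmPK (0.1 nM) converted ADP (0.1 mM) to ATP with PEP (0.5 mM) in imidazole buffer pH 7.2 with KCl and MgCl2, 1 h at room temperature. ATP was read by Kinase-Glo luminescence; data normalized to uninhibited and no-enzyme controls.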
# Starred values were filed as active, the others as inactive; i = inactive; u = inconclusive; x = not tested or not shown; [ ] = another dose, or the depositor's remark. Unless noted, calls come from the whole dose curve; as a rule, active = well fitted curve in the direction sought with a large enough effect; inconclusive = small, poorly fitted or top-dose-only effect, or another doubt; inactive = no such curve, though single readings can be large; an effect the other way counts as inactive or inconclusive. % is set by controls: 0 for no effect and ±100 for the full control effect.
SMILES,VACV Venus inh,HCMV inh,Tb PYK inh,VACV mCherry inh,LmPK inh
CCCN(CC(=O)Nc1ccccc1C)C(=O)C1CCN(S(=O)(=O)c2ccc3c(c2)OCCO3)CC1,x,63,3%,x,x
O=C(NCCCN1CCOCC1)c1ccc(CSc2ccc(Cl)cc2)cc1,-24%,-70*,-7%,-9%,2%
CC1Sc2ccc(S(=O)(=O)CCC(=O)N3CCN(c4cccc(Cl)c4)CC3)cc2NC1=O (stereo unspecified),0%[7.34 µM],-63*,3%,-1%[7.34 µM],5%
CC1CCN(C(=O)c2ccc3c(c2NCCO)C(=O)c2ccccc2C3=O)CC1,u,26,-16%,x,u
COC(=O)c1sc(NC(=O)c2ccc(Cn3cc(Cl)cn3)o2)c(C#N)c1C,u,-106*,u,-15%,4%
CCOC(=O)c1ccccc1NC(=O)Cn1c(-c2nonc2N)nc2ccccc21,x,-74*,3%,x,0%
CCOc1ccc(S(=O)(=O)N2CCCC(C(=O)NCc3ccncc3)C2)cc1C (stereo unspecified),u,-76*,5%,i,3%
CC1(C)CC(=O)C2=C(C1)Oc1nc3ccccc3cc1C2C(C#N)C#N (stereo unspecified),11µM*,122,-1%,u,0%
CCc1ccc(-n2c(Cc3ccccc3)n[nH]c2=S)cc1,-14%,1,4µM*,-6%,-5%
O=C(NC1CCCC1)c1ccc(Cl)s1,-5%,-77*,-4%,i,-3%
Cc1cc(C)c(S(=O)(=O)NCc2ccncc2)c(C)c1,u,-84*,-20%,u,1%
Oc1c(C(Nc2ccccn2)c2ccccc2F)ccc2cccnc12 (stereo unspecified),-2%[7.34 µM],-95*,52%,-6%[7.34 µM],x
COc1ccc(NC(=O)c2c(C)oc3ccc(O)c(CN4CCC(C)CC4)c23)cc1,-9%,u,2%,-18%,x
COc1ccc(NC(=O)c2ccc(C#N)cc2)cc1NS(=O)(=O)c1ccc(F)cc1,-17%,-18,-3%,-28%,3%
Cc1ccccc1C(=O)N1CCN(c2ccc(NC(=O)c3ccc([N+](=O)[O-])o3)cc2)CC1,-21%,-98*,-7%,-9%,1%
C/C(=N/Nc1ccc(C(=O)O)cc1)c1ccc(O)c(O)c1O,13%,-6,-16%,-7%,-11%
FC(F)(F)c1nc(-c2cccnc2)ncc1-c1nnnn1-c1ccccc1,x,-26,3%,x,-2%
O=C(Cn1cnc([N+](=O)[O-])c1)Nc1cc(Oc2ccc(Cl)cc2Cl)cc([N+](=O)[O-])c1,u,-73*,0%,x,2%
CCn1c(CN2CCOCC2)nnc1SCC(=O)Nc1ccccc1C,-15%,-20,-2%,-22%,-7%
COc1ccccc1N1CC(C(=O)OCC(=O)c2c(N)n(C)c(=O)n(C)c2=O)CC1=O (stereo unspecified),-3%,0,0%,i,x
Cc1ccc(C(=O)N2CCc3cc(CNS(=O)(=O)c4ccc(Cl)s4)ccc32)cc1,u,-9,2%,u,x
CCOc1ccc(N(C(=O)Cn2nnc3ccccc32)C(C(=O)NCc2ccccc2)c2ccc(OC)cc2)cc1 (stereo unspecified),-8%,-1,0%,-6%,x
CCOC(=O)CN1C(=O)/C(=C/c2ccc(Cl)cc2)Oc2ccccc21,1%,-37,6%,u,1%
COc1ccc(N2CCN(C(=O)c3cc4ccc5cccnc5c4[nH]3)CC2)cc1,-9%,-9,-8%,-1%,x
O=C(CSc1ccc2c(c1)OCCO2)Nc1ccc(Br)cn1,u,31,-11%,u,-2%
SMILES,VACV Venus inh,HCMV inh,Tb PYK inh,VACV mCherry inh,LmPK inh
COc1ccc(N(CC(=O)N/N=C/c2cccc(OC)c2OC)S(=O)(=O)c2ccccc2)cc1,x,-34,3%,x,-1%
Cc1cccc(C)c1-n1nnnc1C(C1CC1)N1CCN(C/C=C/c2ccccc2)CC1 (stereo unspecified),-5%,-39,-1%,i,x
COc1ccc(C(=O)C2CCCN(Cc3c(C)[nH]c4ccccc34)C2)c(OC)c1 (stereo unspecified),x,x,x,x,-4%
NC(=O)CSc1nnc(-c2ccc(S(=O)(=O)N3CCCC3)cc2)o1,3.2µM*,-18,-13%,u,4%
O=c1[nH]c(N/N=C/c2ccccc2Br)nnc1-c1ccccc1,-10%,15,-12%,i,-1%
O=C(CSCc1cccc(CSCC(=O)Nc2ccc3ccccc3c2)n1)Nc1ccc2ccccc2c1,11µM*,-82*,-10%,11µM*,5%
N#Cc1c(NC(=O)CSc2ncnc3c2cnn3-c2ccccc2Cl)sc2c1CCCC2,-6%,u,-7%,-12%,0%
O=C(CCCN1C(=O)/C(=C/c2ccccc2Cl)SC1=S)NNC(=O)c1ccncc1,2%[7.34 µM],u,10%,i[7.34 µM],0%
Cc1c(Nc2c3c(c(C#N)c4nc5ccccc5n24)CCC3)c(=O)n(-c2ccccc2)n1C,x,x,x,x,0%
COC(=O)c1c(-c2ccc(Br)cc2)csc1NC(=O)Cc1ccc(OC)c(OC)c1,-22%,u,-5%,x,-4%
Cn1nc(C(F)(F)F)c(-c2cccc(C(F)(F)F)c2)c1NC(=O)c1ccco1,x,-71*,-1%,x,8%
CC(C)Cn1c(-c2csc3ccccc23)n[nH]c1=S,-15%,-18,u,-18%,14µM*
O=C(Nc1ccc2c(c1)OCO2)c1cccs1,x,33,-14%,x,25µM*
COc1nc(NC(=O)c2ccc(F)cc2)nc(OC)c1-c1ccccc1,-6%,-64*,1%,-3%,0%
O=C(Nc1cc(C(F)(F)F)ccc1N1CCCCC1)c1cccc([N+](=O)[O-])c1,-19%,-77*,-1%,-29%,3%
COc1ccc(NC(=O)c2cc3c(s2)CCC(C)C3)cc1S(=O)(=O)N1CCOCC1 (stereo unspecified),u,-100*,-8%,u,-1%
CCOc1ccc(C(=O)Nc2ccccc2N2CCCC2)cc1,u,-76*,4%,-6%,0%
CC1(C)CC(=O)C=C(N2CCNCC2)C1,x,-26,-3%,x,3%
CC(=O)Nc1ccc(S(=O)(=O)N(C)c2ccc(OCC(=O)Nc3ccccc3C(C)=O)cc2)cc1,-13%,-35,8%,-4%,x
COc1ccc(CC(=O)Nc2cccc3ccccc23)cc1OC,-5%,-85*,-3%,i,9%

# From PubChem
